SMILES strings stand for the structures.

In this test the target is Streptavidin (Streptomyces avidinii) (UniProt P22629). The test can be described thus: compounds binding control protein streptavidin – biophysical, small-molecule microarray, 635/667 nm fluorescence, artefact control for SMM compound annotation, primary screen (AID 1147).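 Further: signal reflects streptavidin binding to arrayed compounds as a control protein.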 To be noted: higher = more signal.
Sequence of Streptavidin (Streptomyces avidinii) (P22629 whole entry, looked up): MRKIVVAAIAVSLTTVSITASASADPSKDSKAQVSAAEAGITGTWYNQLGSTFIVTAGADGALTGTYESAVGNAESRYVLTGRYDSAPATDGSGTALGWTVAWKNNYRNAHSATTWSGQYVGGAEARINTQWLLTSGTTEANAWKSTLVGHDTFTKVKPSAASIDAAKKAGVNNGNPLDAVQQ
Take `CO[C@H]1COC(=O)[C@H](CCSC)NC(=O)CC=C[C@@H](C)[C@H](OC)COC(=O)[C@@H](OCc2ccccc2)C=C[C@@H]1C`: the composite z-score was -0.0966. `COC(=O)[C@H](C)NC(=O)CCC1CC(OC(=O)NCCc2ccc(F)cc2)CC2(CCCC(COC(=O)NCCc3ccccc3OC)O2)O1` (stereo not given in full) registered a composite z-score of 0.553.

`CC(C)CN1CCc2nc(-c3ccccc3)c3c(c2C1)CO[C@@H](C)C3` displayed a composite z-score of 0.235. To `CC(C)[C@@H](OCc1ccccc1)[C@H](C)CON=C1[C@H]2CCn3c(=O)n(-c4ccccc4)c(=O)n3[C@H]2[C@H](O)[C@@H]2O[C@H]12` belongs 0.164. To `CON=C(C)CCN1CCc2nc(-c3ccccc3)c(-c3ccccc3)cc2C1` belongs 1.33; to `COc1ccc(OC[C@H]2CN3[C@@H](CC[C@@H](C)[C@@H]3c3ccc(Br)cc3)C(=O)O2)cc1`, 0.169; to `O=C(NN=C1C[C@@H](O)[C@@H](O)[C@@H]2[C@@H]3C(=O)N(c4ccc(F)cc4F)C(=O)[C@@H]3CC[C@H]12)OCc1ccccc1`, 0.727. Regarding `COC(=O)[C@H](C)NC(=O)CCC1CC(OC(=O)NCc2cccc3ccccc23)CC2(CCCC(COC(=O)NCc3ccccc3)O2)O1` (stereo not given in full), the composite z-score came to 0.777. Take `O=C1C2=CC[C@H]3C(=O)N(C4CCCCC4)C(=O)[C@H]3[C@H]2[C@H](O)[C@@H]2O[C@H]12`: the composite z-score is -0.408. As to `C#CCCCON=C1C[C@@H](O)[C@@H](O)[C@@H]2[C@@H]3C(=O)N(C[C@@H]4CCCO4)C(=O)[C@@H]3CC[C@H]12`, the composite z-score turned out to be 0.66. As to `O=C1[C@H]2CCn3c(=O)n(-c4ccccc4)c(=O)n3[C@H]2[C@H](O)[C@@H]2O[C@H]12`, the composite z-score worked out at 0.556.

For `CC(=O)OC[C@H]1O[C@H](CC=NOCC[C@@H]2C=C[C@H](OC(C)=O)[C@@H](COC(C)=O)O2)C=C[C@@H]1OC(C)=O`, the composite z-score stood at 0.162.

In the case of `CCCNC(=O)OC[C@H]1O[C@H](CCON=C[C@@H](C)[C@H](OCc2ccccc2)C(C)C)C=C[C@@H]1Oc1ccc(OC)cc1`, the composite z-score is -0.19. On to `CC(CCC(=O)OC[C@H]1O[C@H](C#Cc2ccccc2)C=C[C@@H]1Oc1ccc(C)cc1)=NOC(C)CN1CCCCc2nc(C)c(C)cc21` (stereo not given in full), for which the composite z-score was -0.0512. For `CCN1C(=O)[C@H]2[C@H]3[C@H](O)[C@H](O)CC(=NNC(=O)OCc4ccccc4)[C@H]3CC[C@H]2C1=O` the value was 0.214. Turning to `CO[C@@H](C(C)C)[C@@H](C)C1OC(=O)CC1O` (stereo not given in full), the composite z-score is -0.468. For the compound `CC(C)=NOC(C)CN1CCCc2nc(C)c(C)cc21` (stereo not given), the composite z-score is -0.0623.

For the compound `CO[C@@H]1[C@H](O)CO[C@H]1C=Cc1ccccc1`, the composite z-score is -0.223.

`COc1ccc(O[C@H]2C=C[C@@H](C#Cc3ccccc3)O[C@@H]2CO)cc1` yielded a composite z-score of 0.966. As to `CC(CCC(=O)OC[C@H]1O[C@H](C#Cc2ccccc2)C=C[C@@H]1Oc1ccc(C)cc1)=NOC[C@@H](C)[C@H](OCc1ccccc1)C(C)C`, the composite z-score was -0.783. For `CC(CCN1CCc2nc(-c3ccccc3)c(-c3ccccc3)cc2C1)=NOC(C)CN1CCCc2nc(C)c(C)cc21` (stereo not given) the value was 0.808; for `CCOC(=O)[C@H](CC(C)C)NC(=O)CCC1CC(OC(=O)NCc2ccc3c(c2)OCO3)CC2(CCCC(COC(=O)NCCc3ccc(Cl)cc3)O2)O1` (stereo not given in full), 0.288. `CC(=O)OC[C@H]1O[C@@H](ON=C(C)CCC(=O)OC[C@H]2O[C@H](C#Cc3ccccc3)C=C[C@@H]2Oc2ccc(C)cc2)[C@H](OC(C)=O)[C@@H](OC(C)=O)[C@@H]1OC(C)=O` gave a composite z-score of 0.29.

Compound `CC(C)CON=C1C[C@@H](O)[C@@H](O)[C@@H]2[C@@H]3C(=O)N(c4ccc(F)cc4F)C(=O)[C@@H]3CC[C@@H]12` gave a composite z-score of 0.744. To `CCOC(=O)CCN1C(=O)[C@H]2[C@H]3[C@H](O)[C@H](O)CC(=NO[C@@H]4O[C@H](CO)[C@@H](O)[C@H](O)[C@H]4O)[C@H]3CC[C@H]2C1=O` belongs -0.0432; to `CCOC(=O)[C@H](Cc1ccccc1)NC(=O)CCC1CC(OC(=O)NCc2cccc3ccccc23)CC2(CCCC(COC(=O)NCCc3ccc(Cl)cc3)O2)O1` (stereo not given in full), 0.998.

Consider `CCN1C(=O)[C@H]2[C@H]3[C@H](O)[C@H](O)CC(=NOC[C@@H](O)COCc4ccco4)[C@H]3CC[C@H]2C1=O`, for which the composite z-score is -1.09. With `C#CCCCON=C1C[C@@H](O)[C@@H](O)[C@@H]2[C@@H]3C(=O)N(C4CCCCC4)C(=O)[C@@H]3CC[C@@H]12`, the composite z-score is -0.383. For `COC(=O)[C@H](CCSC)NC(=O)CC=C[C@@H](C)CO` the value was -1.27; for `CCc1cc2c(nc1CC)CCN(CCC(C)=NO[C@@H]1O[C@H](COC(C)=O)[C@@H](OC(C)=O)[C@H](OC(C)=O)[C@H]1OC(C)=O)C2`, 0.963.

These data come from PubChem BioAssay.
